Shown are actives, neighbours in structure and some others; about 10% of the full set was active somewhere.
HP1b binding inh: HTS for Inhibitors of HP1-beta Chromodomain Interactions with Methylated Histone Tails. AlphaScreen HP1-beta / biotin-H3K9me3 peptide binding. 0.56% of 390,000 active. Potency, µM (top dose mostly 114 µM), for inactives: at the highest dose activity change, negative = inhibition, actives largely listed as inhibitors; further: potency means the concentration at half of the fitted maximal effect; nearly all actives have a fitted effect of over 70% in size
Target sequence (P83916 whole entry, looked up): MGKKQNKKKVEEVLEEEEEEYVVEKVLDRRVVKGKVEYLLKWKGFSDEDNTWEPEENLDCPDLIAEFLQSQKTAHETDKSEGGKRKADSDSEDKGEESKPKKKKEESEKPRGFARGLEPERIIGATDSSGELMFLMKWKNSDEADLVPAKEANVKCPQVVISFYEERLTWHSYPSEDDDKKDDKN
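Compound inhibition of the preformed complex between 50 nM HP1-beta and 50 nM biotinylated H3K9me3 peptide was read by AlphaScreen. Buffer was PBS pH 7.4 with 0.01% Tween-20. Incubations ran 30 min at room temperature, with 10 ug/mL donor/acceptor beads.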
CtBP-E1A blk: qHTS Assay for Inhibitors of the CtBP/E1A Interaction | AlphaScreen GST-E1A/His-CtBP binding, 1536-well; active compounds read low | 0.49% of 340,000 active | activity change, % (no concentration beside the values) | CtBP / adenovirus E1A interaction (AlphaScreen); in the data active means activity change below about -65%; inconclusive means mostly about -30% to -63%; further: on the % scale 0 is the no-effect control and ±100 the full control effect
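In 5 uL wells, 23 nL compound meets equimolar GST-E1A and His-CtBP (5X stock 125 nM each) for 2 h, 37 °C. Beads (5X, 50 ug/mL) then 1 h, 37 °C, dark.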
JMJD2A Tudor: qHTS Assay for Inhibitors of JMJD2A-Tudor Domain; Lysine-specific demethylase 4A (Homo sapiens), O75164; AlphaScreen JMJD2A-Tudor / H3K4me3 peptide binding; Potency, µM (series often up to 114 µM), without a hit: top-dose activity change, negative = inhibition, usual class: inhibitors; 4.4% of 390,000 active; AID 504339, 2011; further: potency means the concentration at half of the fitted maximal effect; on the % scale 0 is the no-effect control and ±100 the full control effect; nearly all actives have a fitted effect of over 50% in size
Six1-Eya2 blk: qHTS Assay for Inhibitors of the Six1/Eya2 Interaction. AlphaScreen GST-Six1/His-Eya2 binding, biochemical; active compounds read low. Homeobox protein SIX1 (Homo sapiens) + Protein phosphatase EYA2 (Homo sapiens), …. activity change, % (concentration not given with the values). 0.56% of 360,000 active; in the data active means activity change below about -65%; inconclusive means mostly about -30% to -63%; further: on the % scale 0 is the no-effect control and ±100 the full control effect
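GST-Six1 + His-Eya2 (5X stock: 250/500 nM); Tris pH 8.0, 300 mM NaCl, 0.05% BSA, 0.02% Tween 20; GSH donor/Ni acceptor beads; 1 h 37 °C dark; AlphaScreen readout.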
BAZ2B inh: qHTS Assay for Inhibitors of BAZ2B; Bromodomain adjacent to zinc finger domain protein 2B (Homo sapiens), Q9UIF8; AlphaScreen BAZ2B-H3K14Ac peptide displacement; Potency, µM (highest dose often 114 µM), for inactives: at the highest dose activity change, negative = inhibition, usual class: inhibitors; 4.4% of 360,000 active; AID 504333, 2011; further: potency means the concentration at half of the fitted maximal effect; on the % scale 0 is the no-effect control and ±100 the full control effect; nearly all actives have a fitted effect of over 60% in size
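Protein-peptide AlphaScreen: BAZ2B 50 nM, b-H3K14Ac 50 nM, 1x PBS pH 7.4 + 0.01% Tween-20. Preincubation 30 min RT; cpd 30 min RT (top 110 uM); beads 20 min RT, light-protected.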
G9a inh: qHTS Assay for Inhibitors of Histone Lysine Methyltransferase G9a | Histone-lysine N-methyltransferase EHMT2 (Homo sapiens), Q96KQ7 | G9a H3K9 monomethylation, AlphaScreen, 2 h | Potency, µM (highest dose often 102 µM), for inactives: at the highest dose activity, negative = inhibition, actives largely listed as inhibitors | 8.8% of 350,000 active; further: potency means the concentration at half of the fitted maximal effect; on the % scale 0 is the no-effect control and ±100 the full control effect; nearly all actives have a fitted effect of over 75% in size
Target sequence (Q96KQ7 913-1193 limits assumed): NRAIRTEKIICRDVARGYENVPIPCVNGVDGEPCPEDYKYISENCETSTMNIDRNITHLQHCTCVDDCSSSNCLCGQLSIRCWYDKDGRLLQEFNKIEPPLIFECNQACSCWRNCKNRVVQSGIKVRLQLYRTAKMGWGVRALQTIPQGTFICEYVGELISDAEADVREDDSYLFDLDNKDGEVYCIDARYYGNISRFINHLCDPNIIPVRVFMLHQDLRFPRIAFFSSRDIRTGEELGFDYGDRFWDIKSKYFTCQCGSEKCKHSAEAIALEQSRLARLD
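Chemiluminescent proximity detection of H3K9 monomethylation, read after 10 min bead incubation in the dark. Reaction: 20 nM G9a, 500 nM biotin-H3K9 peptide, 20 uM SAM cofactor, 2 h, room temperature, following 15 min enzyme-compound preincubation.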
Active calls of the source: *; ? = inconclusive; . = not tested or not shown; [ ] = dose if it differs, or a comment. Unless noted, the call rests on the fitted dose curve; in most records, active means well fitted inhibition curve with a large enough effect; inconclusive means small, poorly fitted or top-dose-only effect; inactive means no such curve, though single readings can be large or run the other way.

SMILES	HP1b binding inh	CtBP-E1A blk	JMJD2A Tudor	Six1-Eya2 blk	BAZ2B inh	G9a inh
CC1(C(=O)NS(=O)(=O)c2cccc(F)c2)CCN1C(=O)C1(c2ccc(Cl)cc2)CCC1 (stereo not given)	.	5.6	.	-3.0	.	.
O=C(COc1ccccc1F)OCc1cc(=O)n2nc(-c3cccs3)sc2n1	-0.2%	.	-26.7%	.	-23.5%	32.2%[59 µM]
Cc1ccnc(NC(c2ccccc2)c2ccc3cccnc3c2O)c1 (stereo not given)	-20.9%[57 µM]	-88.3*	14.1µM*	-77.7*	.	.
COc1ccc(NC(=O)CCS(=O)(=O)c2cc(Br)cc3c2N(C(C)=O)CC3)c(OC)c1	34.9%	.	-31.7%	.	19.0%	15.9%[59 µM]
CCOC(=O)c1c(NC(=O)CSc2nnc(CNC(=O)c3ccco3)n2C)sc2c1CCC2	5.7%	-16.1	-31.7%	-15.4	?	50.1µM*
CCN(CC)C(=O)CSc1nnc(-c2ccccc2)o1	26.4%	8.4	-4.2%	3.9	11.5%	79.4µM*
CCOc1ccc(N2C(=O)CC(Sc3ccccc3C(=O)O)C2=O)c([N+](=O)[O-])c1 (stereo not given)	1.8%	0.1	?	-12.5	63.1µM*	1.41µM*
CCOc1cccc2sc(N(CCN(C)C)C(=O)c3ccc(Br)s3)nc12	38.5%	2.6	-6.3%	2.0	-2.0%	10.2%[59 µM]
N#Cc1ccc(CN2C(=O)c3ccccc3Sc3ccc(C(=O)OCc4ccco4)cc32)cc1	14.0%[57 µM]	.	-17.3%	.	-16.8%	-6.9%[59 µM]
Oc1ccc(C[C@@H]2CNC(=S)N2CCCCC2CCCCC2)cc1	-6.6%	.	?	-10.0	-35.7%	16.4%[59 µM]
COc1ccc(C(=O)N2CCC3(CCCN(c4ccccc4)C3)CC2)cc1	.	.	.	.	.	-4.8%[12.7 µM]
COC(=O)C1=C(C)NC(=O)NC1c1cccc(OC)c1OCc1ccccc1 (stereo not given)	10.8%	4.7	-6.8%	-3.2	2.6%	?
CN(c1ccc(F)cc1)S(=O)(=O)c1ccc(Cl)c(C(=O)NCC(c2ccco2)N2CCCCC2)c1 (stereo not given)	-33.5%	-2.2	?	-6.8	56.2µM*	28.2µM*
O=C(COC(=O)c1ccc(Cl)c(S(=O)(=O)N2CCCCCC2)c1)Nc1ccccc1	8.5%	7.0	-10.8%	2.2	6.7%	-2.1%[59 µM]
O=[N+]([O-])c1cc(Cl)c(O)c2ncccc12	?	-90.7*	22.4µM*	-80.3*	20µM*	25.1µM*
Cc1ccc(NC(=O)CSC2=C(C#N)C(c3ccco3)CC(=O)N2)cc1 (stereo not given)	24.5%	-1.1	-14.0%	-9.2	?	-15.1%
CCOC(=O)CSC1=C(C#N)C(=O)NC2(CCCCC2)S1	70.8µM*	3.7	44.7µM*	4.4	12.6µM*	31.6µM*
CCOc1cc(N2CCOCC2)c(OCC)cc1NC(=O)C1CCCC1	8.6%	10.5	-7.6%	-9.8	-2.8%	7.94µM*
Cc1cc(=O)[nH]c(SCC(=O)Nc2nc3ccccc3s2)n1	27.7%	-1.3	-23.2%	0.1	?	31.6µM*
CCOC(=O)CCC(NC(=O)c1cncc(O)c1)C(=O)OCC (stereo not given)	9.4%	4.2	44.7µM*	9.4	?	?
O=C(CCN=C1NS(=O)(=O)c2ccccc21)OCc1cccc(Cl)c1	11.9%	-9.3	-7.6%	-3.6	-5.5%	8.8%[0.501 µM]
COc1cc(=O)[nH]c(SCC(=O)Nc2nc3c(s2)CCCC3)n1	-5.2%	8.7	31.6µM*	-1.8	1.7%	8.7%[59 µM]
O=C(CSc1n[nH]c(-c2ccccn2)n1)Nc1ccc(F)cc1	32.2%	-94.8*	5.62µM*	?	3.98µM*	37.8%
Cc1cc(=O)[nH]c(SCC(=O)Nc2nc(-c3ccccc3)cs2)n1	14.7%	-1.7	-20.0%	-4.6	?	50.1µM*

Compound activity: PubChem BioAssay, National Center for Advancing Translational Sciences (NCATS)
